Sampled rows, rich in hits. Any-hit rate of the full collection: about 5.9%.
ALR inh – inhibitors of human ALR sulfhydryl oxidase, primary screen, biochemical, H2O2 detection, HRP-luminol luminescence, single point; purified ALR, DTT oxidation; 3.8% of 290,000 active; inhibition, % (concentration not given with the values); FAD-linked sulfhydryl oxidase ALR (Homo sapiens), P55789;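 active means mean replicate inhibition above about 79%, with every replicate also reaching it, limit read from the data; inconclusive means only one of the two criteria met; inactive means mean below limit and not every replicate reaching it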
Target sequence (P55789 whole entry, looked up): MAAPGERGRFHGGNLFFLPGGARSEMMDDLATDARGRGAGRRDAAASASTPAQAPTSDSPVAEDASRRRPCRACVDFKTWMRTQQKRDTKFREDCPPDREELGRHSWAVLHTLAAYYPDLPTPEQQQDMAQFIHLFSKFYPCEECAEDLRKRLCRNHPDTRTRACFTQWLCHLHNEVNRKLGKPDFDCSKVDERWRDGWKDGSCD
PRMT1 inh – PRMT1 methyltransferase inhibitors, primary screen, biochemical, fluorescence polarization. inhibition, % at 2.79 µM. recombinant PRMT1, activity-based probe fluorescence polarization. 1.3% of 370,000 active. Protein arginine N-methyltransferase 1 (Homo sapiens), Q99873. AID 652257, 2013;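 active means inhibition above about 21% made by adding two undisclosed values, limit read from the data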
Target sequence (Q99873 whole entry, looked up): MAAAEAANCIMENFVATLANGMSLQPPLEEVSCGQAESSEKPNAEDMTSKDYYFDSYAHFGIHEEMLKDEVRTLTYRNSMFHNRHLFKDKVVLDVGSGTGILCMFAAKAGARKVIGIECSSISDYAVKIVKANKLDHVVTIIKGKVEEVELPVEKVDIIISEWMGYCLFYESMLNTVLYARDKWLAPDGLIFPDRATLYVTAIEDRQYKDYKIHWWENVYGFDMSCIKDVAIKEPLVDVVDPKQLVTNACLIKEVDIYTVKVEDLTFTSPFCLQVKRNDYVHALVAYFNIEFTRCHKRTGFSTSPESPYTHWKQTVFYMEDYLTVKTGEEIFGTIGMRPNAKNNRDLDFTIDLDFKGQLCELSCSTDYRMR
LANA-H2A inh – blockers of LANA interaction with H2A/H2B – biochemical, FP readout, HTS, primary screen. cell-free LANA-H2A/H2B peptide, fluorescence polarization. AID 2629, 2010. inhibition, % (concentration not given with the values). 0.6% of 320,000 active; in the data active means inhibition mostly above about 10%, no sharp cut-off; inactive means mostly below about 6.7%
rCAG binder – binders of r(CAG) RNA repeats, primary screen, biochemical, fluorescence; r(CAG) RNA repeat, TO-PRO-1 dye displacement fluorescence; inhibition, % at 3 µM; 1.3% of 370,000 active;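 active means inhibition above the plate cutoff, the mean of all test compounds on that plate plus 3 SD, cut at about 35% in these data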;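 further: 0% = DMSO alone and 100% = 100 µM mitoxantrone as full dye displacement; higher means more dye released from RNA so lower well fluorescence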
ABHD5-PLIN5 inh – ABHD5-PLIN5 interaction inhibitors, primary screen, cell lysate, split luciferase complementation, luminescence; Perilipin-5 (Homo sapiens) + 1-acylglycerol-3-phosphate O-acyltransferase ABHD5 (Homo …; Split G. princeps luciferase complementation, 4 h; inhibition, % at 4 µM; 0.78% of 360,000 active; AID 602281, 2012;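 active means inhibition above the mean inhibition across every tested compound plus 3 SD, cut at about 22% in these data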;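 further: 0% = DMSO only wells and the 100% control is not disclosed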
Rtt109 HAT inh – inhibitors of C. albicans Rtt109/Vps75 HAT, primary screen, biochemical, ThioGlo CoA-SH fluorescence, plate reader. Histone acetyltransferase RTT109 (Candida albicans (strain SC5314 / ATCC MYA-2876)), …. purified Rtt109/Vps75, 4 h. inhibition, % at 34.9 µM. 0.16% of 330,000 active;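 active means inhibition of at least 50% in every replicate; inconclusive means best replicate reaches 50% inhibition but some replicates fall short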
rCAG bind conf – small molecules binding CAG repeat RNA – biochemical, fluorescence, confirmation; shares compounds with rCAG binder; r(CAG) RNA repeat, TO-PRO-1 dye displacement fluorescence; inhibition, % at 3 µM; 70% of 4,300 active; AID 652065, 2013;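 active means inhibition above a per-plate cutoff, the mean inhibition of sample wells plus 3 SD, cut at about 35% in these data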;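 further: loss of TO-PRO-1 fluorescence as compound displaces dye from 1x1 AA loop RNA; 0% = DMSO only wells and 100% = 100 µM mitoxantrone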
dCAG dye counter – displacement of TO-PRO-1 from CAG DNA duplex, counter-screen for rCAG RNA repeat binder project, biochemical, fluorescence, TO-PRO-1 dye, d(CAG) DNA oligo; shares compounds with rCAG binder; d(CAG) DNA oligo TO-PRO-1 dye displacement; inhibition, % at 3 µM; 94% of 4,300 active;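 active means inhibition above its plate's cutoff, the mean test-well inhibition plus 3 SD, cut at about 4.8% in these data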;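 further: 0% = DNA dye mix with DMSO and 100% = 100 µM mitoxantrone; hits displace the dye from DNA and so lower well fluorescence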
* hit, by the source's call; ? = inconclusive; · = no result given.

SMILES | ALR inh | PRMT1 inh | LANA-H2A inh | rCAG binder | ABHD5-PLIN5 inh | Rtt109 HAT inh | rCAG bind conf | dCAG dye counter
CC(=O)Nc1ccc(NC(=O)CSc2nnc(-c3cccs3)o2)cc1 | · | 1 | · | 4 | · | · | · | ·
O=C(/C=C/c1ccc2c(c1)OCO2)Nc1c(C(=O)O)[nH]c2ccccc12 | 98* | -1 | -1 | 45* | -2 | 22 | 38* | 13*
CC(C)(C)N(Cc1cn(CC2CCCCC2)nn1)S(=O)(=O)c1ccc(F)cc1Br | · | 2 | · | -2 | · | · | · | ·
COc1ccc(CN2C(=O)CN(S(C)(=O)=O)CC2(C)C(=O)Nc2ccc3c(c2)OCCO3)cc1OC (stereo not drawn) | · | 3 | · | 5 | 5 | · | · | ·
COc1ccc(C2CC(c3ccccc3)=NN2c2ccccc2)c(C(=O)O)c1OC (stereo not drawn) | 99* | 8 | 3 | 46* | -4 | -3 | 59* | 16*
C=CCn1c(SCC(N)=O)nnc1-c1ccccc1O | 3 | -2 | 0 | 1 | -3 | 29 | · | ·
NC(=O)C1CCN(c2ncc(Br)cn2)CC1 | · | 3 | · | · | · | · | · | ·
O=C(NC1CCc2ccccc21)c1cc(-c2ccc(Cl)cc2)nc2ccccc12 (stereo not drawn) | · | 4 | · | 4 | · | · | · | ·
Cc1cc(C(=O)CN2c3cccc4cccc(c34)S2(=O)=O)c(C)n1C | -4 | 19 | 3 | 38* | 6 | 1 | 12 | 8.6*
CCOc1ccccc1/C=C\c1nc(O)c([N+](=O)[O-])c(=O)[nH]1 | 44 | -2 | 1 | 3 | 4 | 1 | · | ·
CCC(Oc1ccc(C)cc1)C(=O)Nc1ccc(S(=O)(=O)Nc2cc(C)on2)cc1 (stereo not drawn) | 2 | -1 | -1 | 36* | 2 | 10 | 21 | 2
CCOc1ccc(NC(=O)N(C2CCCCCC2)C2CCN(C(C)=O)CC2)cc1 | -60 | -2 | -5 | -1 | -6 | 3 | · | ·
NC(=O)NC(=O)COC(=O)CCCc1c[nH]c2ccccc12 | ? | -1 | 1 | 3 | 2 | 7 | · | ·
CCCc1cc(=O)[nH]c(Nc2ccc(OC)c(Cl)c2)n1 | -8 | -2 | 1 | 36* | -13 | 6 | 9 | 11*
COC(=O)[C@]12C[C@H](CC(=O)NCCC(C)C)C(=O)N(CCc3ccc(OC)c(OC)c3)C1=C[C@H](C1CCCC1)O[C@@H]2C | · | -2 | · | 4 | · | · | · | ·
O=C(CCC1CCCCC1)Nc1cccc(C(=O)Nc2ccc(C(=O)O)cc2)c1 | · | -2 | -3 | 35* | 5 | 5 | 27 | 5.5*
COc1ccccc1N1CCN(CC(O)COCCOc2ccc(Br)cc2)CC1 (stereo not drawn) | · | 2 | -4 | -2 | 9 | 6 | · | ·
O=[N+]([O-])c1cc(-c2nnc(N3CCOCC3)c3ccccc23)ccc1N1CCOCC1 | -2 | -3 | -3 | 90* | 1 | -2 | 1 | 2
COc1cc(/C=C2\C(=O)N(c3ccccc3)N=C2C)ccc1Oc1ccc([N+](=O)[O-])cc1[N+](=O)[O-] | 34 | 0 | -2 | 29 | 8 | 5 | · | ·
COC(=O)[C@]12C[C@H](CC(=O)N3CCN(C(=O)C4CC4)CC3)C(=O)N(Cc3ccco3)C1=C[C@H](C(C)(C)C)O[C@@H]2C | · | 6 | · | 3 | · | · | · | ·
CC(c1ccccc1)c1nnc(NC(=O)Nc2ccccc2)s1 (stereo not drawn) | -2 | -1 | 2 | 43* | -9 | 8 | 25 | 17*
C/C(=N\NC(=O)c1ccc(Cn2cc(Br)cn2)o1)c1ccc(NC(=O)c2ccoc2C)cc1 | · | 6 | · | 0 | 1 | -10 | · | ·
O=C(NC1CCCC1)c1ccc(COCC(F)(F)F)o1 | -8 | -2 | 2 | -2 | -2 | 3 | · | ·
S=c1[nH]nc(COc2ccccc2)n1/N=C/c1ccc(Cl)cc1 | 7 | 7 | 1 | 44* | -2 | -1 | 30 | 7.4*
Cc1sc2nc3c(SC(C)C(=O)O)cc(C(=O)c4ccccc4O)cn3c(=O)c2c1C (stereo not drawn) | 8 | 3 | -346 | 77* | 2 | -26 | 85* | 61*
SMILES | ALR inh | PRMT1 inh | LANA-H2A inh | rCAG binder | ABHD5-PLIN5 inh | Rtt109 HAT inh | rCAG bind conf | dCAG dye counter
COc1cccc(-c2oc3c(c2C(=O)OCCN2CCCCC2)C(O)CCC3)c1 (stereo not drawn) | · | -4 | · | 2 | 7 | · | · | ·
CCn1c(C)c(/C=N/Nc2nc3ccccc3s2)c2ccccc21 | · | 12 | · | 47* | 4 | 5 | 32 | 15*
CC(C)(C)c1ccc(CC(=O)N2CCC2(C)C(=O)NS(=O)(=O)c2ccc3c(c2)CCO3)cc1 (stereo not drawn) | · | -3 | · | 24 | -6 | · | · | ·
O=C(Nc1nnc(SCc2cccc3ccccc23)s1)C1COc2ccccc2O1 (stereo not drawn) | · | 1 | 1 | 50* | -6 | 2 | 40* | 8.2*
CCOC(=O)N1CCC(=NNC(=O)c2cc3ccccc3cc2O)CC1 | · | 3 | · | 37* | -7 | 2 | 15 | 11*
COc1cc(/C=C2/SC(=S)N(Cc3ccccc3)C2=O)ccc1OCC(=O)O | -2 | 3 | -4 | 72* | 0 | -8 | 86* | 55*
COc1cc(/C=C2/SC(N)=NC2=O)ccc1Oc1ccc([N+](=O)[O-])cc1[N+](=O)[O-] | -6 | -1 | 2 | 6 | 2 | -3 | · | ·
CC(=O)Nc1ccc2c(O)cc(S(=O)(=O)O)cc2c1 | · | 6 | · | 2 | -1 | -2 | · | ·
O=c1[nH]c2ccc(NC(=S)Nc3ccc(Cl)cc3)cc2[nH]1 | -4 | 10 | -1 | 5 | -22 | -2 | · | ·
Cc1noc(NS(=O)(=O)c2ccc(NC(=O)c3cccc(S(=O)(=O)Nc4ccccc4F)c3)cc2)c1C | 45 | 1 | 3 | 35* | 0 | 10 | 27 | 7.8*
COc1ccc(C2CC(=O)C(c3ccc(C(F)(F)F)cc3)=CN2Cc2ccccc2)cc1 (stereo not drawn) | · | 1 | · | 7 | · | · | · | ·
O=C(Nc1ccc(Cl)cc1C(=O)O)c1ccc2c(c1)C(=O)N(Cc1ccco1)C2=O | 15 | 5 | 2 | 86* | 7 | 30 | 88* | 75*
Cc1ccc(CNC(=O)c2ccccc2NS(=O)(=O)c2ccc(Cl)nc2)cc1 | -3 | 4 | 0 | 43* | -6 | 2 | 20 | 4
